# Screens from PubChem BioAssay.
# SNCA expr inhib – reduces expression of the alpha-synuclein gene | HEK-293 SNCA-luciferase knock-in, luminescence, 24 h | Potency, µM (doses to about 57.2 µM), inactives show at the top dose activity change, negative = inhibition, hits mostly inhibitors | 140,000 compounds, 0.17% hits | AID 1671194;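 further: potency means the concentration at half of the fitted maximal effect; plate controls were DMSO cells for no effect and cell-free wells for full effect; nearly all actives have a fitted effect of over 45% in size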
# IP6K1 inh – IP6K1 kinase inhibition; 140,000 compounds, 0.81% hits; activity change, % (series mostly up to about 58 µM); Q92551; AID 1645851; IP6K1 kinase, ADP-Glo luminescence, 2 h; stronger effect = lower value; in the data active means activity change below about -25%; further: on the % scale 0 is the no-effect control and ±100 the full control effect
# Target sequence (Q92551 whole entry, looked up): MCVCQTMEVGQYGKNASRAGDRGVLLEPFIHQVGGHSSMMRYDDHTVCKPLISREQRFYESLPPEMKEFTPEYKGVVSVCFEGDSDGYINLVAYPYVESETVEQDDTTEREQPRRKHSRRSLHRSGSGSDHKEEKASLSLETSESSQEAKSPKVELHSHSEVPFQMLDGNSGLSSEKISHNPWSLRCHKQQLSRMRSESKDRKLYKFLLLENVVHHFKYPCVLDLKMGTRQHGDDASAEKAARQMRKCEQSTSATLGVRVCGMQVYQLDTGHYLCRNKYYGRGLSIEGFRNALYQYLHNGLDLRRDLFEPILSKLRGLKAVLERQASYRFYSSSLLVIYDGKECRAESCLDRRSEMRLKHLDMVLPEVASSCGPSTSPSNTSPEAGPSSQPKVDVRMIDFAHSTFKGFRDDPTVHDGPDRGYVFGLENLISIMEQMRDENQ
#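 ADP-Glo luminescence measures ADP made by human IP6K1 during a 2 h RT reaction with ATP/IP6 (mix at 1.3 mM/130 uM); top library doses 57.5 and 19.1 uM final.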
# SNCA viab count – counter-screen for SNCA expression inhibitors: cell viability; HEK-293-SNCA-luc viability, GF-AFC fluorescence, 24 h; Potency, µM (top dose mostly 57.1 µM), for inactives: top-dose activity change, negative = cytotoxicity, most hits filed as cytotoxic; 150,000 compounds, 0.12% hits;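 further: potency means the concentration at half of the fitted maximal effect; 0% = DMSO-treated cells and -100% = medium-only wells without cells; nearly all actives have a fitted effect of over 30% in size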
#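 HEK-293-SNCA-luc cells (1500/well) plated 24 h, then exposed 24 h to a dilution series; GF-AFC added 30 min at 37C, fluorescence 405/540 nm; normalised to medium-only and DMSO wells, Hill fit.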
# KDM5B inhibitor – inhibitors of human KDM5B histone demethylase; KDM5B demethylase, FDH-coupled NADH fluorescence (FDH is formaldehyde dehydrogenase); Potency, µM (top dose mostly 57.7 µM), usual class: inhibitors; 220,000 compounds, 2.6% hits; further: potency means the concentration at half of the fitted maximal effect; 0% is about no effect; nearly all actives have a fitted effect of over 70% in size
#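 Compound dilutions met 200 nM (final) KDM5BΔAP for 10 min at room temperature before substrate addition. The substrate mix held 12.5 µM H3K4me3 with cofactors 25 µM α-ketoglutarate and 50 µM Fe²⁺. NADH signal gain over 30 min defined activity.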
# Starred values were filed as active, the others as inactive; i = inactive; ? = inconclusive; · = not tested or not shown; [ ] = dose if it differs, or a comment. Most compounds without a hit are left out; they make up all but 2.8% or so of the library. Unless noted, the call rests on the fitted dose curve; in most records, active means well fitted curve in the direction sought with a large enough effect; inconclusive means small, poorly fitted or top-dose-only effect, or another doubt; inactive means no such curve, though single readings can be large; an effect the other way counts as inactive or inconclusive.
SMILES,SNCA expr inhib,IP6K1 inh,SNCA viab count,KDM5B inhibitor
Cc1nc(-c2ccc(N(C)C)cc2)cc([C@H]2CN3CC[C@H]2C[C@@H]3COC(=O)Nc2ccccc2)n1,?,-7.9,?,?
C=CCN(C)C[C@H]1CN2CC[C@H]1C[C@@H]2CNC(=O)c1ccc(N(C)C)cc1,-8.7%[87.6 µM],4.8,-13.1%[87.6 µM],i
CCCNC(=O)OC[C@H]1C[C@@H]2CCN1C[C@@H]2c1cc(-c2ccccc2OC)nc(C)n1,-19.1%[87.6 µM],4.4,-0.4%[87.6 µM],35.5µM*
COc1ccccc1NC(=O)Nc1ccc2n(c1=O)C[C@H]1C[C@@H]2CN(C2CCOCC2)C1,-6.2%,4.4,-7.8%,15.8µM*
COCC(=O)NC[C@H]1C[C@@H]2CCN1C[C@@H]2CN1CCN(c2ccccn2)CC1,-3.7%[87.6 µM],-8.7,-0.5%[87.6 µM],i
Cc1nc(-c2ccc(N(C)C)cc2)cc([C@H]2CN3CC[C@H]2C[C@@H]3CNC(=O)c2ccco2)n1,-23.9%,-4.1,-4.6%,25.1µM*
Cc1noc(C)c1-c1cnc2[nH]cc(CC(=O)N3CCN(C)CC3)c2c1,52.9%[87.6 µM],4.3,6.2%[87.6 µM],28.2µM*
CN(C)CC(=O)Nc1ccc2n(c1=O)C[C@H]1C[C@@H]2CN(S(=O)(=O)c2ccccc2)C1,?,-2.2,-12.7%[87.6 µM],?
Clc1ccc(N2CCN(CC3[C@H]4CNC[C@@H]34)CC2)nc1 (stereo partly drawn),6.9%,-1.4,0.5%,?
Cc1nc(-c2ccc(C(F)(F)F)cc2)cc([C@H]2CN3CC[C@H]2C[C@@H]3CNC(=O)CCC(=O)O)n1,18.7%,4.8,1.4%,i
COc1ccccc1NC(=O)N1C[C@@H]2C[C@H](C1)c1c(C3CCCCC3)ccc(=O)n1C2,2.0%[87.6 µM],-4.3,-16.1%[87.6 µM],i
Cc1ccccc1-c1cnc2[nH]cc(CC(=O)N3CCN(C)CC3)c2c1,-19.8%[87.6 µM],-12.3,1.4%[87.6 µM],31.6µM*
O=C(C1CCCCC1)N1[C@H]2CC[C@@H]1c1cnc(-c3ccccc3)nc1C2,0.5%,1.7,-8.9%,i
COc1ccccc1-c1cc([C@H]2CN3CC[C@H]2C[C@@H]3COC(=O)Nc2ccccc2)nc(C)n1,5.1%,8.9,5.1%,?
O=C(O)C1=NOC2CN(CC3CCNC3)CC12 (stereo not drawn),12.4%[87.6 µM],0.2,4.4%[87.6 µM],141µM*
O=C(C1CCCCC1)N1C[C@@H]2C[C@H](C1)c1c(/C=C/c3ccc(Cl)cc3)ccc(=O)n1C2,8.5%,18.0,-29.2%,25.1µM*
CCNC(=O)N1CCC2(CC1)c1nccn1-c1ccccc1CN2CC(C)C,-7.7%,13.5,-6.8%,i
CN(C)Cc1ccccc1-c1ccc2n(c1=O)C[C@H]1C[C@@H]2CN(C(=O)C2CCCCC2)C1,-10.2%[87.6 µM],0.6,-0.8%[87.6 µM],35.5µM*
O=C1NCCCCCCN(Cc2cccnc2)[C@H]2CCC[C@@H]12,?,9.0,-3.3%,7.94µM*
O=C(NC1CCCCC1)OC[C@H]1C[C@@H]2CCN1C[C@@H]2c1cc(C2CCCC2)nc(-c2ccncc2)n1,-26.4%,9.6,-19.4%,?
COc1ccccc1-c1cc([C@H]2CN3CC[C@H]2C[C@@H]3COC(=O)NC2CCCCC2)nc(C)n1,?,9.2,-12.5%,28.2µM*
Cc1nc(-c2ccc(N(C)C)cc2)cc([C@H]2CN3CC[C@H]2C[C@@H]3CNC(=O)NC(C)C)n1,0.7%[87.6 µM],-11.6,-21.0%[87.6 µM],11.2µM*
CN1CCN(C(=O)Cc2c[nH]c3ncc(-c4cccc(F)c4)cc23)CC1,4.8%[87.6 µM],-11.9,8.2%[87.6 µM],28.2µM*
O=C1NCCCCCN(Cc2cccnc2)[C@H]2CCC[C@@H]12,9.3%,-4.8,4.3%,?
O=C(NC1CCCCC1)N1C[C@@H]2C[C@H](C1)c1c(/C=C/c3ccc(Cl)cc3)ccc(=O)n1C2,-0.8%,5.8,-9.9%,i
SMILES,SNCA expr inhib,IP6K1 inh,SNCA viab count,KDM5B inhibitor
COc1ccccc1OCC(=O)N1CCN(Cc2nc(N)c3ccccc3n2)CC1,·,·,·,i
Cc1ncc2c(c1CNCC1(O)CNCCOC1)CCNC2 (stereo not drawn),?,12.3,-7.3%,28.2µM*
COc1ccc(-c2cc([C@H]3CN4CC[C@H]3C[C@@H]4CNC(=O)C(C)(C)C)nc(C)n2)cc1OC,6.4%,1.5,2.5%,31.6µM*
O=c1c(C2CCCCC2)ccc2n1C[C@H]1C[C@@H]2CN(S(=O)(=O)c2ccccc2)C1,-26.0%[87.6 µM],-6.1,-12.6%[87.6 µM],31.6µM*
CNc1ccc2oc(C[C@H]3O[C@@]4(CC[C@H]3C)O[C@H](C(C)C(=O)c3ccc[nH]3)[C@H](C)C[C@H]4C)nc2c1C(=O)O (stereo partly drawn),·,6.6,9.47µM*,·
Cc1ncc2c(n1)C[C@@H]1CC[C@H]2N1C(=O)CCc1ccccc1,4.9%,22.8,10.4%,i
CCN1Cc2ccccc2NC(=O)C12CCNC2 (stereo not drawn),14.6%,-8.6,1.6%,56.2µM*
CCOC(=O)C1=C(N)OC(C)=C(C(=O)OCc2ccccc2)C12C(=O)Nc1ccc(Br)cc12 (stereo not drawn),·,·,·,i
COc1cc2c(cc1CCc1ccccc1)N(C(=O)C1CCC(C)CC1)CC21CCN(C(C)=O)CC1 (stereo not drawn),?,2.3,-26.6%,i
COc1ccc(OC)c(-c2cnc3[nH]cc(CC(=O)N4CCN(C)CC4)c3c2)c1,-13.8%[87.6 µM],-6.6,0.0%[87.6 µM],i
Cc1ccc2c(n1)N(C)[C@H](CO)CCN(CC(C)C)C2,12.9%[87.6 µM],-8.2,2.4%[87.6 µM],15.8µM*
COc1ccccc1-c1cc([C@H]2CN3CC[C@H]2C[C@@H]3COC(=O)Nc2ccc(C(C)(C)C)cc2)n(C)n1,-3.9%,-6.5,-13.1%,?
COc1ccccc1-c1cc([C@H]2CN3CC[C@H]2C[C@@H]3CNC(=O)CCC(=O)O)nc(C)n1,-8.3%,7.7,4.2%,31.6µM*
O=C1Nc2ccccc2CC12CCN(Cc1ccccn1)C2 (stereo not drawn),6.9%[87.6 µM],8.5,-1.7%[87.6 µM],31.6µM*
Cc1noc(C)c1COc1ccc(CC(=O)N2CCN(CC(=O)N3CCCCC3)CC2)cc1,·,·,·,i
CNc1ccc2oc(C[C@H]3O[C@@]4(CC[C@H]3C)O[C@H]([C@H](C)C(=O)c3ccc[nH]3)[C@H](C)C[C@H]4C)nc2c1C(=O)O,28.2µM*,·,?,·
N#Cc1ccccc1S(=O)(=O)N1C[C@@H]2C[C@H](C1)c1ccc(-c3ccc(Cl)cc3)c(=O)n1C2,-4.2%,-9.3,-10.2%,35.5µM*
COc1ccccc1-c1cc([C@H]2CN3CC[C@H]2C[C@@H]3CNS(=O)(=O)c2ccc(NC(C)=O)cc2)n(C)n1,8.6%,-3.4,2.2%,i
COC1C(=O)N(CC2CC2)C12CCNCC2 (stereo not drawn),15.0%,-7.2,-10.1%,?
CN1CCN(C(=O)Cc2cccn2-c2ccc(F)cc2)CC1,31.0%,6.3,0.9%,i
CNc1nc(N2C[C@H]3CN(CCOC)C[C@@]3(C(=O)O)C2)ncc1F,?,22.2,-1.2%,15.8µM*
CN1CCN(C(=O)Cc2c[nH]c3ncc(-c4cccc(Cl)c4)cc23)CC1,3.8%[87.6 µM],-21.3,-5.5%[87.6 µM],35.5µM*
